# CFTR F508del cor = CFTR F508del correction in bronchial cells. CFBE cells, YFP halide quenching; stimulated with forskolin plus potentiator P3; % fluorescence drop versus neutral controls. actives 0.36% (n = 350,000). AID 720511. activity (quench increase), % at 7.58 µM;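 active means mean added fluorescence quench of at least 8% versus neutral control, with both replicates also reaching 8%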;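 further: cells transiently co-express mutant CFTR-F508del with the halide-sensitive YFP; corrector assay measuring rescue of mutant channel to the surface after 24 h compound exposure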
# FGF22 binding = shifts melting point of recombinant human FGF22; Q9HCT0; recombinant FGF22 thermal shift, SYPRO orange fluorescence; percent of sucrose octasulfate shift, DMSO zero; activity (Tm shift, normalised), % at 9.99 µM; actives 1.5% (n = 340,000); AID 651658;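 active means mean Tm shift, scaled 0 neutral to 100 positive control, at about 1.3% or above, every replicate too, limit read from the data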
# Target sequence (Q9HCT0 whole entry, looked up): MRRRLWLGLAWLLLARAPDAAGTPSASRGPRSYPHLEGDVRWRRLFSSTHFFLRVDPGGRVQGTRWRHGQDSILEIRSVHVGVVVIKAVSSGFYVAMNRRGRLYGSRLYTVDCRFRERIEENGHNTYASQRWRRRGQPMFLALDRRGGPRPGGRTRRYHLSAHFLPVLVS
# Vif inh = HIV Vif inhibition. actives 0.35% (n = 340,000). AID 602346. HEK293T cells, Vif self-association by quenched fluorescence, imaging, 24 h. inhibition, % at 7.49 µM; in the data active means inhibition above about 50%, passing the limit was not always enough
# Numbers without * were called inactive; . = no result shown. The list is not random: actives were taken first. Their share in the collection is about 1.7%.
SMILES,CFTR F508del cor,FGF22 binding,Vif inh
CCS(=O)(=O)N1[C@H](C#N)[C@H](c2ccc(C#CC(C)C)cc2)[C@@H]1CO,-3,0,.
COCC#Cc1cnc2c(c1)C(=O)N([C@H](C)CO)C[C@H](C)[C@@H](CN(C)C(=O)Nc1cccc(F)c1)O2,0,0,.
C[C@@H]1CN([C@H](C)CO)C(=O)c2cc(NC(=O)Nc3ccccc3)ccc2O[C@H]1CN(C)S(C)(=O)=O,1,-1,.
C[C@H]1CN([C@@H](C)CO)C(=O)c2c(c3ccccc3n2C)-c2ccccc2CO[C@H]1CN(C)C(=O)C1CC1,-1,0,.
O=[N+]([O-])c1ccc(/C([O-])=C(/C(=S)Nc2ccccc2F)[n+]2ccccc2)cc1,0,0,0
CC1=C(c2ccccc2)[N+](=O)C2(CCCCC2)N1[O-],0,43*,-2
COc1ccc(CC(=O)NCc2nnc(SCc3ccc(C)cc3)n2C)cc1,0,43*,-6
COc1ccc(CC(=O)NNC(=O)CCc2ccccc2)cc1OC,1,43*,-3
Cc1cc(C)nc(NC(C)(C)C(=O)O)n1,2,44*,1
C[C@H](NC(=O)C[C@H]1C=C[C@@H](NC(=O)CN2CCOCC2)[C@@H](CO)O1)c1ccccc1,1,1,.
CCCC(=O)Nc1ccc2c(c1)OC[C@H](C)N(C(=O)CC)C[C@@H](C)[C@@H](OC)CN(C)C2=O,-2,0,.
CO[C@@H]1CN(C)C(=O)c2ccc(NC(=O)C3CCCC3)cc2OC[C@H](C)N(C(C)=O)C[C@@H]1C,4,0,.
COc1c(OC(C)=O)ccc(/C=N\NC(=O)c2ccc(Br)cc2)c1[N+](=O)[O-],0,45*,-1
O=C(CSc1nc2[nH]ncc2c(=O)n1-c1ccccc1Cl)N1CCCC1,0,1,3
Cc1ccc(NC(=O)CN2C(=O)S/C(=C\c3cc(C)n(-c4ccc(C(=O)O)cc4)c3C)C2=O)cc1,0,44*,-12
COc1ccc(-c2ccc(-c3nnn(CC(=O)N4CCOCC4)n3)cc2)cc1,.,.,-9
CC(C)c1ccc(Nc2nc(N3CCOCC3)nc(N3CCOCC3)n2)cc1,1,1.6*,0
COCc1[nH]nc2c1C(c1ccc(F)cc1)N(c1ccc(OC)cc1)C2=O (stereo not drawn),-1,43*,.
COc1ccc(C(=O)NCCc2c[nH]c3ccccc23)cc1,1,0,1
O=C1C2C3C=CC(C4CC34)C2C(=O)N1/N=C/c1c[nH]c2ccccc12 (stereo not drawn),2,0,91*
CNC(=O)C[C@H]1CC[C@@H]2[C@H](COc3ccc(NC(=O)C4CCCCC4)cc3C(=O)N2C)O1,3,0,.
CCCCN(CC)CCCNC(=O)c1cn(CC)c2ccc(S(=O)(=O)N3CCc4ccccc4C3)cc2c1=O,-1,43*,-1
O=C(O)COc1ccc(NC(=O)c2cccs2)cc1,-1,0,2
CC(=O)Nc1ccc(C(=O)Nc2cccc(-c3cnc4ccccc4n3)c2)cc1,-2,1,4
COc1ccccc1NC(=O)C1=C(C)NC(=O)NC1c1ccc(C)cc1 (stereo not drawn),-1,0,.
SMILES,CFTR F508del cor,FGF22 binding,Vif inh
CCc1c(C)[nH]n(-c2nc(-c3ccccc3)cs2)c1=O,.,0,5
COc1ccc(S(=O)(=O)Nc2cccc3c2O[C@@H](CN(C)S(=O)(=O)c2cn(C)cn2)[C@@H](C)CN([C@H](C)CO)C3=O)cc1,1,0,.
COc1ccc(S(=O)(=O)N(C)C[C@H]2OCCCC[C@@H](C)Oc3ccc(NC(=O)Nc4c(C)noc4C)cc3C(=O)N([C@@H](C)CO)C[C@@H]2C)cc1,-2,0,.
COc1ccc(CNC(=O)c2ccc(Cl)c(NC3=NC4CS(=O)(=O)CC4S3)c2)cc1 (stereo not drawn),2,0,10
C[C@@H]1CCCCO[C@@H](CN(C)Cc2ccccc2)[C@@H](C)CN([C@H](C)CO)C(=O)c2cc(NC(=O)C3CCCCC3)ccc2O1,0,0,.
Cc1ccc(-c2nc3c(c(=O)[nH]c(=O)n3CC(C)C)n2CC(C)C)cc1[N+](=O)[O-],1,0,0
CCN1CCc2c(sc(NC(=O)c3ccc(C(=O)c4ccccc4)cc3)c2C(N)=O)C1,1,0,-6
C[C@H](CO)N1C[C@H](C)[C@@H](CN(C)Cc2ccc3c(c2)OCO3)OCCCC[C@H](C)Oc2ccc(NC(=O)c3ccncc3)cc2C1=O,-3,0,.
O=C(NCC[C@H]1CC[C@@H](NC(=O)Nc2cc(F)ccc2F)[C@H](CO)O1)Nc1ccc(F)cc1,-1,1,.
NS(=O)(=O)c1cccc(NC(=O)COC(=O)CC2Sc3ccccc3NC2=O)c1 (stereo not drawn),-2,-1,28
COc1cccc(NC(=O)N(C)C[C@H]2Oc3cc(C#Cc4ccccc4)ccc3S(=O)(=O)N([C@H](C)CO)C[C@@H]2C)c1,3,0,.
COC(=O)[C@]1(Cc2ccccc2)N[C@H](CN(C)C(=O)NC(C)C)[C@@H]2C(=O)N(C)C(=O)[C@@H]21,-2,44*,-12
COC(=O)CC1Sc2ccccc2NC1=O (stereo not drawn),.,.,3
Cc1ccc(NC(=O)CNCC2CCCCC2)cc1S(=O)(=O)N(C)C,0,0,1
CC1=CCC(C(=O)O)C(C(=O)Nc2cccnc2)C1 (stereo not drawn),0,0,51*
COc1ccc(C(=O)C2CCCN(C(=O)c3c4c(nn3C)CCCC4)C2)cc1F (stereo not drawn),3,.,-2
COc1ccc(CNC(=S)Nc2ccc(F)c(Cl)c2)cc1,-2,1.7*,-1
CC1=C(C)/C(=N\OS(=O)(=O)c2ccccc2)C=CC1=O,.,.,55*
C[C@H]1CN([C@@H](C)CO)C(=O)c2c(c3ccccc3n2C)-c2ccccc2CO[C@@H]1CN(C)Cc1ccc(Oc2ccccc2)cc1,-2,.,.
C/C=C/c1ccc([C@H]2[C@H](CO)N(C(=O)CC)[C@H]2CNC(=O)CC2CC2)cc1,0,.,.
CCOc1c2ccc(C(=O)N[C@H](C)C3CCCCC3)cc2nn1CCOC,1,44*,8
Cc1ccc(NC(=O)c2cnccn2)cc1S(=O)(=O)N1CCCCCC1,0,43*,-2
COc1ccc(NC(=O)CN2CCN(S(=O)(=O)c3cccs3)CC2)cc1Cl,-2,0,-1
CN(C)C(=O)c1ccc(-c2ccc3c(c2)[C@H]2[C@H](CCN2C(=O)C2CC2)[C@@H](CO)N3C)cc1,-2,0,.
C[C@H]1CN([C@@H](C)CO)C(=O)c2cc(NS(=O)(=O)c3cn(C)cn3)ccc2O[C@@H]1CN(C)Cc1ccc(C(F)(F)F)cc1,1,0,.
CC(NC(=O)N(Cc1ccccc1)Cc1ccc2c(c1)OCO2)(C(F)(F)F)C(F)(F)F,.,.,83*
CCOC(=O)CSc1ccc(C(=O)NCCN2CCOCC2)cc1[N+](=O)[O-],-1,0,-10
CC(C)NC(=O)C1CCN(C2CCN(C(=O)c3cc4c(s3)CCCCC4)CC2)CC1,0,0,6
Cc1ccc(Nc2nc(N3CCOCC3)nc(N3CCOCC3)n2)cc1,.,.,22

# From PubChem BioAssay
